The source of these data is PubChem BioAssay (NCI).

Common to all, as to assay: NCI-60 one-dose screen, 48 h (100 = growth as untreated, 0 = no growth, -100 = all killed)
Details in all cases: 10 µM unless noted

Assay [1] has as its system RPMI-8226 leukemia.
Assay [2] relates to OVCAR-8 ovarian.
In assay [3] the test system is OVCAR-5 ovarian.
Assay [4] concerns OVCAR-4 ovarian.
Assay [5] concerns SK-OV-3 ovarian.
In assay [6] the test system is IGROV1 ovarian.
For assay [7], the system named is OVCAR-3 ovarian.
Assay [8] relates to HS 578T breast.
Assay [9] deals with NCI/ADR-RES ovarian.
The subject of assay [10] is SR leukemia.

The structures appear in SMILES notation. Values joined by “and” are separate entries in the source; they are usually repeats but may differ in a detail not shown here. Equal values may be shown once. About 83,000 compounds went through this panel and 20% of them were active in at least one assay; those are over-represented in the sample as a whole.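 How to read the values: 0–100, growth inhibition (40 = 60% inhibited); 0, no net growth; -100 to 0, cell death (-40 = 40% of starting cells died; -100 = all dead).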 Values without a mark were called inactive. Active and inactive are the calls of the source. The calls were made as follows: active = growth percent below 10; inactive = the rest.

Consider `O=C1NC(=O)/C(=C/C=C/c2ccccc2)S1`, for which the growth in assay [1] was 38.8%; in assay [2] it was 43.1%; in [3], 92.5%; in assay [4] it was 70.1%; in assay [5], 74.7%; in assay [6], -6.36% (active). The values for the growth in assay [7], in assay [8] and in assay [9] were 58.3%, 93.3% and 42.9%, respectively.

As for `COc1ccccc1OC(=O)Oc1ccccc1OC`, the growth in assay [10] is 103% and 101%; in assay [1], 105% and 72.9%; in [2], 103% and 112%; in [4], 114% and 99%; in assay [5] it was 112%; in assay [6] it was 105% and 97.2%. The growth in assay [7] is 119% and 96.3%; in assay [8] it was 92.4% and 102%; in assay [9] it was 114% and 95.8%.

On to `Oc1c(Br)cc(Cl)cc1C(c1cc(Cl)cc(Br)c1O)C(Cl)(Cl)Cl`, for which the growth in assay [10] is 28.5%; in assay [2], 14.3%; in [3] it was 42%; in assay [5], 32.5%; in assay [6] it was 24.8%; in [7], 12.7%. Moreover, the growth in [8] was 21.2%; in assay [9] it was 7.13% (active).

Consider `CN(C)CCOc1ccc2c(c1)C(=O)/C(=C\c1ncc([N+](=O)[O-])n1C)C2`, for which the growth is 9.88% (active) in assay [1]; 1.01% (active) in assay [2]; -21.1% (active) in [3]; -42.6% (active) in [5]; -47.7% (active) in assay [6]; -59% (active) in [7]. The growth was 21.1% in assay [8] and -1.71% (active) in assay [9].

As to `NC(=S)N/N=C\c1nccc2c(C(F)(F)C(F)(F)C(F)(F)F)cccc12`, the growth is -29.4% (active) in [10]; -11% (active) in assay [1]; -0.116% (active) in assay [2]; -21.8% (active) in [5]; 5.98% (active) in [6]; 4.2% (active) in assay [7]. Also, the growth in assay [8] was 50.7%; in assay [9] it was -11.6% (active).

Turning to `O=C(O)C1C2CC3C(OC(=O)C31)C2Br` (centres undefined), the growth is 97.3% and 101% in [10]; 102% and 106% in [1]; 97.8% and 100% in assay [2]; 95.8% and 105% in assay [5]; 103% and 114% in assay [6]; 110% and 106% in assay [7]. For the same compound, the growth in assay [8] was 93.4% and 95.7%; in assay [9], 103% and 100%.

Consider `CC1OC2CC(=O)OC2C2=C1C(=O)c1c(O)cccc1C2=O` (centres undefined), for which the growth is -30% (active) in assay [10]; -9.64% (active) in [1]; -14.7% (active) in assay [2]; -98.5% (active) in assay [4]; 21% in assay [5]; -97.9% (active) in [7]. Besides, the growth in assay [8] is 5.97% (active); in assay [9], -6.77% (active).

`CCOc1ccc(-c2nc3ccc(-c4nc5ccc(N6CCN(C)CC6)cc5[nH]4)cc3[nH]2)cc1`: the growth in assay [1] was -4.63% (active); in assay [2], -38.2% (active); in assay [3], -45.8% (active); in assay [4] it was -65.1% (active); in [5] it was -93.7% (active); in assay [6], -82.9% (active). Also, the growth in assay [8] was -58.3% (active); in [9] it was 61%.

As for `COc1ccc(N=N/N=c2\sc3cc(OC)ccc3n2C)cc1`, the growth in assay [10] is 88.9%; in assay [1], 77.3%; in assay [2] it was 75.1%; in [4], 108%; in assay [5] it was 86.3%; in [6], 91.7%. Further, the growth in assay [8] is 96%; in assay [9] it was 109%.
